Screening data (PubChem)
KB-V1 MDR tox: kills drug-selected multidrug resistant KB-V1 cells. KB-V1 MDR cells viability, CellTiter-Glo, 72 h. AID 1347076. Potency, µM (titrated, usually from 46.1 µM), actives largely listed as cytotoxic. 3.4% of 400,000 active; also: nearly all actives have a fitted effect of over 60% in size
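Cytotoxicity toward P-gp-expressing KB-V1 cells was determined as loss of CellTiter-Glo luminescence after 72 h at 37 degrees C. Compounds were tested in quantitative HTS format across a concentration range, with curves fitted to normalized data.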
MCF10A rereplic: DNA re-replication induction in MCF 10a cells; MCF 10A DNA re-replication, Hoechst nuclear intensity, 48 h; Potency, µM (series often up to 46.1 µM), most hits filed as activators; 2.9% of 350,000 active; AID 624296; also: nearly all actives have a fitted effect of over 50% in size
KB-3-1 cytotox: KB-3-1 parental cell cytotoxicity. 1.4% of 400,000 active. KB-3-1 viability, CellTiter-Glo ATP luminescence, 72 h. Potency, µM (series often up to 46.1 µM), hits mostly cytotoxic; also: nearly all actives have a fitted effect of over 60% in size
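Parental KB-3-1 viability, qHTS format: 72 h compound exposure, 37 °C; CellTiter-Glo; media-only wells and DMSO plates as controls; concentration-effect fits on corrected data.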
HT1080-NT tox: kills 2HG-producing HT-1080-NT fibrosarcoma cells; HT-1080-NT fibrosarcoma viability, CellTiter-Glo ATP luminescence, 48 h; Potency, µM (highest dose often 46.1 µM), hits mostly cytotoxic; AID 686970; 1.6% of 360,000 active;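 also: NT is the 2HG producing partner of a matched IDH1 knockdown line; nearly all actives have a fitted effect of over 55% in size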
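Viability of the 2HG-overproducing fibrosarcoma line after 48 hours of compound exposure at 37 degrees C was determined by luminescence with CellTiter-Glo, and concentration-effect curves were then fitted and categorized.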
HT1080 IDH1KD tx: kills HT-1080 cells with IDH1 knockdown. HT-1080 IDH1 knockdown viability, ATP luminescence, 48 h. Potency, µM (highest dose often 46.1 µM), actives largely listed as cytotoxic. 2% of 360,000 active. AID 686971
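Using the IDH1-knockdown HT-1080 line run in the same batch and compound series as the NT line, viability after 48 h at 37 °C was determined by CellTiter-Glo luminescence and expressed as % activity.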
SW480 rereplic: DNA re-replication induction in SW480 cells; 1.8% of 340,000 active; Potency, µM (highest dose often 46.1 µM), actives largely listed as activators; SW480 DNA re-replication, Hoechst DNA content imaging, 48 h; also: nearly all actives have a fitted effect of over 55% in size
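Quantitative HTS format with DMSO vehicle controls; 48 hr drug incubation at 37 C, then 40 min Hoechst staining and scanning imager measurement at 405 nm excitation.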
A number is an active result; n = inactive; u = inconclusive; x = no result shown; [ ] = another dose, or the depositor's remark. Shown are actives, neighbours in structure and some others; about 8% of the full set was active somewhere. Calls follow the shape of the dose curve; as a rule, active = well fitted curve in the direction sought with a large enough effect; inconclusive = small, poorly fitted or top-dose-only effect, or another doubt; inactive = no such curve, though single readings can be large; an effect the other way counts as inactive or inconclusive.

SMILES	KB-V1 MDR tox	MCF10A rereplic	KB-3-1 cytotox	HT1080-NT tox	HT1080 IDH1KD tx	SW480 rereplic
CSc1ccccc1OCc1cc(C(=O)NC(C)Cn2cncn2)no1 (stereo unspecified)	u	n	n	n	n	n
CC(=Nc1ccccc1)C1=C(O)C(Cc2ccccc2)NC1=O (stereo unspecified)	n	u	0.0065µM	0.58µM	u	0.16µM
C=C(C)COc1ccc(-c2ncncc2-c2ccc(Cl)cc2)c(O)c1	n	14.6µM	n	n	n	n
Cc1ccc(-n2c(-c3ccccc3)n[nH]c2=S)c(C)c1	n	0.651µM	n	n	n	u
CCc1nnc(NC(=O)c2cc([N+](=O)[O-])ccc2N2CCOCC2)s1	n	u	n	n	n	n
O=C(c1cccc(N2C(=O)C3C4C=CC(C4)C3C2=O)c1)N1CCN(c2ccc(F)cc2)CC1 (stereo unspecified)	n	n	n	n	n	n
CC(=O)NNC(=S)NC(=O)C(c1ccccc1)c1ccccc1	n	n	u	u	u	n
CC(=O)Oc1ccc2nc(-c3ccco3)oc(=O)c2c1	n	n	n	n	n	n
CS(=O)(=O)N(CC(=O)N1CCN(Cc2ccc3c(c2)OCO3)CC1)C1CCCCC1	21µM	n	n	n	n	n
CCCn1c(-c2cccnc2Cl)nc2cc(Cl)c(Cl)cc21	16µM	u	n	n	u	n
CC(=O)Nc1ccc(NC(=O)C2(C)Cc3c(-c4cccc(C(N)=O)c4)ccnc3O2)cc1 (stereo unspecified)	n	x	n	u	n	x
COCc1c(C(=O)OCC(=O)NCCN2C(=O)CSC2=O)oc2ccccc12	n	n	n	n	n	n
COc1ccccc1/C=C1\S/C(=N/NC(=O)c2cccc(Br)c2)NC1=O	u	10.3µM	8.2µM	u	u	n
CC(=O)c1sc2nc(-c3ccc(C)cc3)c3c(c2c1N)CCCC3	18µM	2.3µM	n	n	n	2.9µM
COc1cc(OC)cc(C2=Cc3ccccc3C(CC(C)=O)N2c2ccc(C#CC3(N)CCCCC3)cc2)c1 (stereo unspecified)	u	x	u	15µM	13µM	x
CCN1CCC(O)(/C=C/c2ccc(C(C)C)cc2)C(C(=O)/C=C/c2ccc(C(C)C)cc2)C1 (stereo unspecified)	u	11.6µM	u	u	20.6µM	u
Cc1cc(N2CCCC2=O)c(N)cc1N	n	n	n	n	n	n
CCOc1ccc(NC(=O)CC2S/C(=N/N=C3CCCCCC3)NC2=O)cc1 (stereo unspecified)	n	n	n	n	n	n
CCCCc1cc(=O)oc2c(CN(C)C)c(O)c(Cl)cc12	n	n	n	n	n	n
CCOC(=O)c1c(C)c(C(=O)N2CCN(c3cccc(Cl)c3)CC2)c(C)n1C	10µM	n	n	n	n	n
COc1ccc(-c2c[n+](CC(=O)c3ccccc3)c3n2CCCCC3)cc1	n	n	u	u	u	n
O=C(O)c1ccc(/C=C2\SC(=S)N(Nc3ccccc3)C2=O)cc1	n	n	n	u	4.61µM	n
C[C@H]1CCC[C@]2(C)C[C@H]3OC(=O)C(CN4CCCCCC4)[C@H]3C=C12 (stereo partly specified)	n	u	u	16µM	u	u
Cc1cc(C)c2c(C)c(C(=O)Nc3c(C)n(C)n(-c4ccccc4)c3=O)oc2c1	8.2µM	n	n	n	n	n
CCOC(=O)C1=C(c2ccccc2)OC(N)=C(C#N)C1c1cccs1 (stereo unspecified)	u	n	n	n	u	n
SMILES	KB-V1 MDR tox	MCF10A rereplic	KB-3-1 cytotox	HT1080-NT tox	HT1080 IDH1KD tx	SW480 rereplic
COC(C[C@H]1O[C@H]1C(=O)[C@@H](C)OCc1ccccc1)OC	n	u	n	n	n	n
O=S(=O)(NCC1OCCc2ccccc21)c1ccc(S(=O)(=O)N2CCOCC2)cc1 (stereo unspecified)	20.6µM	n	n	n	n	n
CC(C)CCCC(C)N (stereo unspecified)	x	n	x	x	x	n
Fc1ccccc1COc1cccc(/C=N/n2cnnc2)c1	13µM	n	n	n	n	n
Cc1cc(C)cc(N2CC(O)=C(c3nc4ccccc4c(=O)[nH]3)C2=N)c1	u	u	15µM	n	n	u
COC(=O)COc1ccc2cc(-c3ccccc3)c(=O)oc2c1	u	n	n	n	n	n
O=C1c2ccccc2C(=O)c2c1cccc2N1CCCC1	15µM	n	n	n	n	n
COc1ccccc1C(CC(=O)Nc1ccc(C)c(C)c1)c1ccc(OC(C)C)cc1 (stereo unspecified)	n	n	n	u	u	u
NC(=O)c1sc2nc3c(c(-c4ccco4)c2c1N)CCC3	u	n	n	n	n	n
Cc1ccc(O)c(Nc2c3ccccc3nc3ccccc23)c1	n	u	n	23.1µM	16.4µM	u
COCC(C)NC(C(=O)Nc1ccc(Cl)c([N+](=O)[O-])c1)c1ccccc1 (stereo unspecified)	16µM	n	n	n	n	n
CN1CCN(S(=O)(=O)c2ccc3ccccc3c2)CC1	n	n	n	n	n	u
COc1ccc(-c2csc(NC(C)c3nc4cc(Cl)c(N5CCCCC5)cc4n3CCCO)n2)cc1 (stereo unspecified)	n	u	u	u	u	0.15µM
Cc1cc(C)n(-c2nc(SCCN3CCOCC3)c3c4c(sc3n2)CCCC4)n1	n	n	u	n	n	n
CC(C)c1nc(SCC(=O)Nc2nc3c(s2)CCCC3)c2ccccc2n1	14.6µM	u	n	u	11.2µM	u
COc1ncc(-c2c(-c3ccccc3OC)sc3ccccc23)cn1	n	x	u	u	16µM	x
Fc1ccc(-c2csc(Nc3ccccn3)n2)c(F)c1	u	u	18µM	u	u	n
c1ccc(COCCN2CCN(CCOCc3ccccc3)CC2)cc1	23µM	n	n	n	n	n
Cc1occc1-c1nnc(SCC(=O)NC(C)(C)C)n1C(C)c1ccccc1 (stereo unspecified)	n	n	n	n	n	n
CN(C)c1ccc(-c2n[nH]c(=S)n2-c2ccccc2)cc1	n	n	n	n	n	n[1.84 µM]
Cc1ccc(C)c(C(=O)COC(=O)CN2C(=O)C3C4C=CC(C4)C3C2=O)c1 (stereo unspecified)	u	n	n	n	n	n
N#Cc1ccc(C(=O)NC(=S)N2CCOCC2)cc1	n	n	n	n	n	n
N=C1SCC(=O)N1/N=C/c1ccccc1	6.5µM	n	7.3µM	n	n	u
CN(CCC#N)C(=O)COC(=O)c1c2c(nc3ccccc13)/C(=C/c1ccco1)CC2	u	u	n	n	n	11.6µM
CN(C)S(=O)(=O)N(CC(=O)Nc1ccc(F)c(F)c1)c1ccccc1	20.6µM	n	n	n	n	n
CCOC(=O)[C@]12CCC=C1N(Cc1cccc3ccccc13)C(=O)[C@H](CC(=O)NCc1ccc(OC)c(OC)c1)C2	u	x	6.5µM	u	u	x
O=C(NC1CCN(C(=O)N2c3ccccc3Sc3ccccc32)CC1)c1ccccc1Cl	u	n	n	u	u	n
